“And” between values parts separate entries of the source, which are not always exact repeats. Equal entries are not always repeated. In all, about 350,000 compounds went through this assay and about 1,200 (0.34%) were called active. Entries that show only a call come without a potency. About 3% were inconclusive and are not listed. Calls come from the whole dose curve; as a rule, active = well fitted inhibition curve with a large enough effect; inconclusive = small, poorly fitted or top-dose-only effect; inactive = no such curve, though single readings can be large or run the other way. For the sample, actives were picked, then their nearest neighbours and some compounds at random. More than one record can exist for a structure, and the calls need not agree. Positions of bridges follow the written chain, without caps; N, C: chain ends. Non-standard residues stand in square brackets, D forms with d. Residues, ends and D or L forms follow the SMILES beside them. *: point of attachment. X1 = CC[C@H](C)CCCCC(=O)*; Dab = NCC[C@H](N)C(=O)O
Molecular target: DNA repair nuclease/redox regulator APEX1 (Homo sapiens) (UniProt P27695)
Sequence (P27695 whole entry, looked up): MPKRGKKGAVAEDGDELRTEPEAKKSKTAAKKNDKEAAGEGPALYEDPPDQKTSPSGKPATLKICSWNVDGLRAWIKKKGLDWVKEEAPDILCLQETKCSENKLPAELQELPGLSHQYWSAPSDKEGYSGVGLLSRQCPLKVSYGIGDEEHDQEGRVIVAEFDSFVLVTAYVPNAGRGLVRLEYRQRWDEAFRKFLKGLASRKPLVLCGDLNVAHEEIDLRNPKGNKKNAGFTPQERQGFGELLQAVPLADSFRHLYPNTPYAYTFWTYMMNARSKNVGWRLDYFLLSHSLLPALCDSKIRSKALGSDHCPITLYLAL
Assay: qHTS Assay for Inhibitors of the Human Apurinic/apyrimidinic Endonuclease 1 (APE1); note: nearly all actives have a fitted effect of over 55% in size
Conditions: recombinant APE1, TAMRA/BHQ-2 abasic DNA cleavage fluorescence; activity change, negative = inhibition: at 65.8 µM (top of the series)
Summary of the method: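 Activity was derived from the fluorescence gain between first and third kinetic reads (60 s intervals, ex 525/em 598 nm) after 50 nM THF-abasic TAMRA/BHQ-2 duplex was added to 0.75 nM APE1 preincubated 15 min with compound.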
Potency is the fitted concentration of half-maximal effect.

Row | SMILES | Potency | activity change, negative = inhibition
1 | CC(C)(C)OC(=O)C1=C(CO)CS[C@@H]2[C@H](NC(=O)Cc3ccccc3)C(=O)N12 | inactive | 
2 | COc1ccc(Oc2ncc3nc(-c4ccc(F)cc4)c(=O)n(C)c3n2)cc1 | inactive | 
3 | c1ccc(CSc2nnc(-c3ccco3)c(-c3ccco3)n2)cc1 | 10 µM (active) | 
4 | CC[C@H](C)CCCCC(=O)N[C@@H](CCN)C(=O)N[C@H](C(=O)N[C@@H](CCN)C(=O)N[C@H]1CCNC(=O)[C@@H]([C@H](C)O)NC(=O)[C@H](CCN)NC(=O)[C@H](CCN)NC(=O)[C@H](CC(C)C)NC(=O)[C@@H](CC(C)C)NC(=O)[C@H](CCN)NC1=O)[C@@H](C)O (X1-[Dab]T[Dab][Dab][Dab][dL]L[Dab][Dab][dT]; lactam 4-C) | inactive | 
5 | O=C(c1csnn1)N1CCC[C@@]2(CCN(c3cccc(-c4ccccc4)c3)C2)C1 | inactive | 
6 | COc1ccc(CCCOC(Cn2ccnc2)c2ccc(OC)cc2)cc1 (stereo not given) | inactive | 
7 | CC1(OC(=O)c2ccc(Cl)nc2)C(=O)Cc2cc(-c3ccsc3)ncc2C1=O (stereo not given) |  | -0.549% [at 12.4 µM] (inactive)
8 | CO/N=C(\C(=O)N[C@@H]1C(=O)N2C(C(=O)O)=C(COC(C)=O)CS[C@H]12)c1csc(N)n1 (stereo in doubt) | inactive and 10 µM (active) and 10.6 µM (active) | 
9 | CCC(C)[C@@H](N)C(=O)O (stereo not given in full) | inactive | 
10 | CC(=O)OCC1OC(C#Cc2ccccc2Cl)C=CC1OC(C)=O (stereo not given) |  | -9.65% [at 12.4 µM] (inactive)
11 | Cc1cc2nc3c(=O)[nH]c(=O)nc-3n(C[C@H](O)[C@H](O)[C@H](O)CO)c2cc1C | inactive | 
12 | Cn1cccc1C(=O)N1CCC2(CC1)CN(c1cccc(-c3ccccc3)c1)C2 | inactive | 
13 | CO[C@H]1C=CO[C@@]2(C)Oc3c(C)c(O)c4c(O)c(c(/C=N/N5CCN(C)CC5)c(O)c4c3C2=O)NC(=O)/C(C)=C\C=C[C@H](C)[C@H](O)[C@@H](C)[C@@H](O)[C@@H](C)[C@H](OC(C)=O)[C@@H]1C | inactive | 
14 | Cc1cc(C)cc(C(=O)NC2C(=O)N3C(C(=O)O)=C(CSc4nnc(C)s4)CSC23)c1 (stereo not given) | inactive | 
15 | COC(=O)C1(C(C)=O)CC2=CC[C@H]3C(=O)N(c4ccccc4)C(=O)[C@H]3[C@@H]2Cc2ccccc2[C@@H]1C[N+](=O)[O-] (stereo not given in full) | inactive | 
16 | Cc1ccc(C(=O)NNc2ncnc3ccccc23)cc1 | inactive | 
17 | CC(C)(C)c1ccc(OC2C=CC(C#Cc3ccccc3)OC2CO)cc1 (stereo not given) |  | 3.5% [at 12.4 µM] (inactive)
18 | Cc1ccc(C(=O)NNC(=O)c2ccc3c(c2)OCCO3)cc1 | inactive | 
19 | Nc1ncnc2c1ncn2C1CC(O)C(CO)O1 (stereo not given) | inactive | 
20 | O=C(CCNC(=O)c1ccccc1)NN=Cc1ccc(Br)o1 | 15 µM (active) | 
